Results: PubChem BioAssay (NCATS)
“And” between values parts separate entries of the source, which are not always exact repeats. Identical values can stand only once. A number with no mark means an inactive call. Inconclusive results are not listed. Where a call stands in place of a potency, no number is given. The source made the active and inactive calls. Unless noted, calls follow the shape of the dose curve; as a rule, active = well fitted curve in the direction sought with a large enough effect; inconclusive = small, poorly fitted or top-dose-only effect, or another doubt; inactive = no such curve, though single readings can be large; an effect the other way counts as inactive or inconclusive.

Assays:
[1] = Cell Viability - MRC5 (AID 434; calls by dose curve;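 also: potency is read from the fitted curve at half-maximal effect; cells exposed to compound for 40 hours at 37 °C; potency reflects cytotoxicity seen as loss of intracellular ATP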); conditions: MRC5 lung fibroblast viability, qHTS
Procedure, shortened: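 qHTS cytotoxicity in human lung fibroblast MRC5 cells; 40 hr treatment, 37 °C; cellular ATP by luciferase luminescence; DMSO = 0%, 100 uM tamoxifen = 100% inhibition; Hill-fit AC50.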

[2] = Cellular Toxicity (caspase-3) HepG2 (AID 654); conditions: HepG2 caspase-3 activation, luminescence; series mostly up to 92.2 µM;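 also: cells exposed to compound for 16 hours before reading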
Procedure, shortened: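 HepG2 cells (1500/well) were treated 16 h at 37 °C in complete medium, then caspase 3/7 activity was read by Caspase-Glo luminescence. Data were normalized to DMSO and 100 uM tamoxifen; AC50 came from Hill-equation fits of qHTS concentration-response.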

[3] = Cellular Toxicity (caspase-3) HUV-EC-C (AID 656); conditions: HUV-EC-C cells, caspase-3 activation (apoptosis); series mostly up to 92.2 µM
Procedure, shortened: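 Concentration-dependent caspase 3/7 induction was assessed in HUV-EC-C cells exposed for 16 hours. Data scaled between DMSO and tamoxifen (100 uM) controls.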

[4] = Cellular Toxicity (caspase-3) SHSY5Y (AID 657); conditions: SH-SY5Y caspase-3 activation; series mostly up to 91.7 µM
Procedure, shortened: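 Readout: caspase-cleaved peptide-aminoluciferin substrate driving luciferase light in SH-SY5Y neuroblastoma cells after 16 h treatment. Response normalized to DMSO and 10 uM staurosporine controls.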

[5] = Cellular Toxicity (caspase-3) BJ (AID 658); conditions: BJ fibroblasts, luminescence; Potency: caspase-3 activation; series mostly up to 91.7 µM
Procedure, shortened: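 Readout: Caspase-Glo 3/7 luminescence increase in BJ cells after 16 hr treatment at 37 °C. Staurosporine and tamoxifen served as positive controls; AC50 values came from Hill modelling of data normalized to DMSO and 10 uM staurosporine.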

[6] = Cellular Toxicity (caspase-3) MRC-5 (AID 659); conditions: MRC-5 cells, luminescence, normalized: DMSO 0%, 10 µM staurosporine 100%; series mostly up to 91.7 µM
Procedure, shortened: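 Concentration-dependent caspase 3/7 activation is measured in human normal lung fibroblasts (MRC-5) following 16-hour treatment. AC50 values come from standard Hill-equation modeling of luminescence normalized to DMSO and 10 uM staurosporine.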

[7] = Cellular Toxicity (caspase-3) Mesangial (AID 660); conditions: mesangial cells, normalized: DMSO 0%, 100 µM tamoxifen 100%; series mostly up to 91.7 µM;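 also: cells exposed to compound for 16 h before the caspase read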
Procedure, shortened: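 Human renal glomerular mesangial cells, 1000/well, 5 h at 37 C before 16 h compound treatment. Caspase-Glo 3/7 luminescence after 20 min; normalized to DMSO and 100 uM tamoxifen, AC50 from Hill fit.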

[8] = Cellular Toxicity (caspase-3) SK-N-SH (AID 661); conditions: SK-N-SH caspase-3 activation, qHTS, DMSO as zero, staurosporine as full; series mostly up to 91.7 µM
Procedure, shortened: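 Human SK-N-SH neuroblastoma cells, 1500/well, were exposed to compounds for 16 hours at 37 °C. Caspase-Glo 3/7 luminescence was normalized to DMSO (basal) and 10 uM staurosporine (100%), and AC50 came from a Hill fit.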

[9] = Cellular Toxicity (caspase-3) H-4-II-E (AID 663); conditions: H-4-II-E rat hepatoma; Potency: caspase-3 activation; series mostly up to 92.2 µM;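 also: cells exposed to compound for 16 hr before readout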
Procedure, shortened: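 Apoptosis induction is scored as increased luminescence from caspase 3/7 substrate cleavage in rat hepatoma H-4-II-E cells exposed to compound for 16 hr. Activity is scaled between DMSO and 100 uM tamoxifen.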

[10] = Cellular Toxicity (caspase-3) Hek293 (AID 664); conditions: HEK293 caspase-3 activation, DMSO = 0%, 100 µM tamoxifen = 100%; at 92.2 µM (top of the series);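 also: cells exposed to compound for 16 h at 37 °C before readout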
Procedure, shortened: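 HEK293 cells in complete medium treated 16 h at 37 °C, then Caspase-Glo 3/7 luminescence read after 20 min at room temperature. Normalized to DMSO and 100 uM tamoxifen; AC50 from Hill fit of concentration-response.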

[11] = Cellular Toxicity (caspase-3) N2a (AID 665); conditions: N2a cells, luminescence, normalized: DMSO 0%, 10 µM staurosporine 100%; series mostly up to 92.2 µM;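 also: compound exposure lasted 16 h at 37 °C before readout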
Procedure, shortened: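 Mouse N2a neuroblastoma cells, 1500 per well, treated 16 h at 37 °C in complete medium; caspase-3/7 activity by Caspase-Glo luminescence after 1 h. Normalized to DMSO and 10 uM staurosporine; AC50 from Hill fits.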

[12] = Cellular Toxicity (caspase-3) Renal Proximal Tubule (AID 667); conditions: renal proximal tubule cells, primary cells freshly taken from rat; Potency: caspase-3 activation; series mostly up to 91.7 µM;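 also: cells exposed to compound for 16 hours at 37 °C before detection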
Procedure, shortened: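 Caspase-Glo 3/7 read-out, rat primary kidney proximal tubule cells. Compound exposure 16 h, 37 °C; detection after 1 h at RT. Activity scaled to DMSO and 10 uM staurosporine.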

[13] = MultiTox-Fluor Cytotoxicity Assay - LYMP1-001 - Dead Cells (AID 946); conditions: LYMP1-001 lymphoblastoid cells, dead-cell protease fluorescence; series mostly up to 92.2 µM
Procedure, shortened: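 Cytotoxicity as increased dead-cell protease fluorescence (bis-AAF-R110, 485/520 nm), read 60 min after MultiTox-Fluor reagent. Human lymphoblastoid line exposed 16 h; Hill-fitted AC50, with DMSO as 0% and 15 uM tetraoctylammonium bromide as 100%.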

[14] = MultiTox-Fluor Cytotoxicity Assay - LYMP1-003 - Live Cells (AID 962); conditions: LYMP1-003 lymphoblastoid cells, MultiTox-Fluor live-cell protease fluorescence; series mostly up to 92.2 µM;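 also: cytotoxic hits lower the live-cell protease signal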
Procedure, shortened: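 LYMP1-003 lymphoblastoid cells, 2500/well in complete medium, treated 16 h at 37 C; live-cell protease cleavage of GF-AFC read by fluorescence (Ex/Em 405/510) after 60 min reagent; AC50 from Hill fits of concentration-response.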

[15] = Cell Viability - LYMP1-003 - Assay at 24 hr (AID 963); conditions: LYMP1-003 lymphoblastoid cell viability; series mostly up to 92.2 µM
Procedure, shortened: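 Human lymphoblastoid LYMP1-003 cells, 2500/well, treated 24 h at 37 C in complete medium. Viability read as intracellular ATP by CellTiter-Glo luminescence after 30 min at room temperature; AC50 from Hill-equation fits of qHTS concentration-response.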

[16] = qHTS Assay for Identification of Small Molecule Inducers of Hypoxia Response (AID 2120; active = well fitted curve in the direction sought with a large enough effect in the signal ratio, with a control signal flat, not every such curve was filed as active; the % refers to the signal ratio); conditions: hypoxia response reporter cells, beta-lactamase ratio readout; series mostly up to 104 µM
Procedure, shortened: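 HRE-bla ME-180 cells in Opti-MEM with 0.5% dialyzed FBS, pre-plated 4-5 h, then compound titration for 17 h at 37 degrees Celsius. CCF4 loaded 2.5 h at room temperature; 460/530 nm ratio gave %Activity and AC50 for induction.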

[17] = molecular target: Peroxisome proliferator-activated receptor alpha (Homo sapiens) (UniProt Q07869); test: qHTS assay for small molecule agonists of the peroxisome proliferator-activated receptor alpha (PPARalpha) signaling pathway (AID 651778); conditions: PathHunter PPARalpha complementation, chemiluminescence, 6 h; max response: stronger effect = higher value
Chain of Peroxisome proliferator-activated receptor alpha (Homo sapiens) (Q07869 whole entry, looked up): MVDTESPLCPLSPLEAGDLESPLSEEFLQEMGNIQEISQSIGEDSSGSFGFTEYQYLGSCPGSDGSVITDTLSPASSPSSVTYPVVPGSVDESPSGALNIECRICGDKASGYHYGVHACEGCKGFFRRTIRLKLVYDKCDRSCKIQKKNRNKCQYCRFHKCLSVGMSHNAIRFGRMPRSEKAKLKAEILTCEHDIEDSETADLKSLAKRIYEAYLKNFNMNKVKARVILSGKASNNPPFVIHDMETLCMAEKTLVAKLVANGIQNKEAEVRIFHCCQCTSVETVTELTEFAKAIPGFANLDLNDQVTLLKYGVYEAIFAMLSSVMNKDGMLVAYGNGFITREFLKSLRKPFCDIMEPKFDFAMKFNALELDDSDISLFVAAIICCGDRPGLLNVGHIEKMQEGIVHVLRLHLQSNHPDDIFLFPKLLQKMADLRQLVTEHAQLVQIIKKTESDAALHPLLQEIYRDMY
Procedure, shortened: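 Chemiluminescence from complemented enzyme reported PPARalpha activation in cells after 6 hr of compound treatment at 37 C. The detection reagent was incubated for 60 min at room temperature, and compounds were scored as agonists.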

[18] = qHTS assay for small molecule agonists of the antioxidant response element (ARE) signaling pathway measured by Nrf2-dependant transcriptional activity - cell viability counter screen (AID 720653; active = well fitted curve in the direction sought with a large enough effect in the repeat runs; an effect the other way counts as inactive or inconclusive); conditions: ARE-bla HepG2 viability, CellTiter-Glo ATP luminescence, 16 h; max response: stronger effect = lower value
Procedure, shortened: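 Cytotoxicity counter screen: intracellular ATP quantified by CellTiter-Glo luminescence in the same ARE-bla HepG2 plates, after 16 h compound exposure and a 2 h beta-lactamase substrate step.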

[19] = qHTS assay for cell viability of HEK293 cells (AID 743288); conditions: ATP luminescence (CellTiter-Glo), 18 h; max response: stronger effect = lower value; also: nearly all actives have a fitted effect of over 50% in size; also: potency is read from the fitted curve at half-maximal effect
Procedure, shortened: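 Luminescent ATP quantitation served as the viability read-out. Cells (parental HEK293, 2,000/well) received compounds after at least 5 h at 37 C and were exposed for 18 h before a 30 min room-temperature reagent step.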

[20] = qHTS assay for cell viability of the p53RE-bla HCT-116 cell line (AID 743292); conditions: p53RE-bla HCT-116 viability, ATP luminescence, 16 h; series mostly up to 95 µM; also: nearly all actives have a fitted effect of over 55% in size
Procedure, shortened: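 ATP-based luminescence, 16 h compound exposure at 37 C, p53RE-bla HCT-116 cells at 4,000/well.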

With `O=C(Cl)c1ccc([N+](=O)[O-])cc1` the Potency [1] was over 92 µM, the Potency [2] was “inactive” and the Potency [3] was “inactive”. The Potency [4] was “inactive”, the Potency [5] was “inactive” and the outcome [6] was “inactive”. The outcome [7] was “inactive”, the outcome [8] was “inactive” and the Potency [9] was “inactive”. The caspase-3 activation [10] was -0.0349%, the outcome [11] was “inactive” and the Potency [12] was “inactive”. For the same molecule, the Potency [13] was “inactive”, the Potency [14] was “inactive” and the Potency [15] was “inactive”. For the same molecule, the Potency [16] was “inactive”, the max response [17] was -4.65% and the max response [18] was 1.64%. The max response [19] was 0.724% and the Potency [20] was “inactive”.
With `O=[N+]([O-])c1cc(N(CCO)CCO)ccc1NCCO` the Potency [1] was 67.7 µM, the Potency [2] was “inactive” and the Potency [3] was “inactive”. The Potency [4] was “inactive”, the Potency [5] was “inactive” and the outcome [6] was “inactive”. For the same molecule, the outcome [7] was “inactive”, the outcome [8] was “inactive” and the Potency [9] was “inactive”. The caspase-3 activation [10] was -3.81%, the outcome [11] was “inactive” and the Potency [12] was “inactive”. The Potency [13] was “inactive”, the Potency [14] was “inactive” and the Potency [15] was “inactive”. For the same molecule, the Potency [16] was “inactive”, the max response [17] was -11.2% and -4.73% and the max response [18] was -24.7%. The Potency [19] was 44.7 µM (active) and the Potency [20] was “inactive”.
For `CCN(CC)c1ccc(N)cc1`, the Potency [2] was “inactive”, the Potency [3] was “inactive” and the Potency [5] was “inactive”. The outcome [6] was “inactive”, the outcome [7] was “inactive” and the outcome [8] was “inactive”. For the same molecule, the Potency [9] was “inactive”, the caspase-3 activation [10] was 18.6% and the outcome [11] was “inactive”. The Potency [12] was “inactive”, the Potency [14] was “inactive” and the Potency [15] was “inactive”. The Potency [16] was “inactive”, the max response [17] was -0.774% and the Potency [20] was “inactive”.
In the case of `Cc1cc2nc(N)sc2cc1C`, the Potency [1] is reported as over 92 µM, the Potency [2] is reported as “inactive” and the Potency [3] is reported as “inactive”. The Potency [4] was “inactive”, the Potency [5] was “inactive” and the outcome [6] was “inactive”. For the same molecule, the outcome [7] was “inactive”, the outcome [8] was “inactive” and the Potency [9] was “inactive”. For the same molecule, the caspase-3 activation [10] was -7.89%, the outcome [11] was “inactive” and the Potency [13] was “inactive”. For the same molecule, the Potency [14] was “inactive”, the Potency [15] was “inactive” and the Potency [16] was “inactive”. It also gave a max response [17] of -4.39%, a max response [18] of -19.7% and a max response [19] of -12.3%. For the same molecule, the Potency [20] was “inactive”.
With `Cc1cc(-c2ccc(N=Nc3cc(S(=O)(=O)O)c4ccccc4c3N)c(C)c2)ccc1N=Nc1cc(S(=O)(=O)O)c2ccccc2c1N` the Potency [1] was over 92 µM, the Potency [2] was “inactive” and the Potency [3] was “inactive”. The Potency [4] was “inactive”, the Potency [5] was “inactive” and the outcome [6] was “inactive”. The outcome [7] was “inactive”, the outcome [8] was “inactive” and the Potency [9] was “inactive”. For the same molecule, the caspase-3 activation [10] was -4.55%, the outcome [11] was “inactive” and the Potency [12] was “inactive”. The Potency [13] was “inactive”, the Potency [14] was “inactive” and the Potency [15] was “inactive”. The Potency [16] was “inactive”, the max response [17] was -11.9% and the max response [18] was -27.3%.
For `Nc1ccc2c(c1)C(=O)c1ccccc1C2=O`, the Potency [1] was over 92 µM, the Potency [2] was “inactive” and the Potency [3] was “inactive”. For the same molecule, the Potency [4] was “inactive”, the Potency [5] was “inactive” and the outcome [6] was “inactive”. The outcome [7] was “inactive”, the outcome [8] was “inactive” and the Potency [9] was “inactive”. For the same molecule, the caspase-3 activation [10] was -8.84%, the outcome [11] was “inactive” and the Potency [12] was “inactive”. For the same molecule, the Potency [13] was “inactive”, the Potency [14] was “inactive” and the Potency [15] was “inactive”. For the same molecule, the Potency [16] was “inactive”, the max response [17] was -6.61% and 0.0151% and the max response [18] was -14.7% and -7.62%. For the same molecule, the max response [19] was -13.3% and -4.81% and the Potency [20] was “inactive”.
